# Results published in the supplement of paper PMC11417369.
# ± gives the standard deviation of the averaged measurements. The full ranking holds about 25,000 sequences; the median of “ln(normalized median fluorescence intensity)” is about 10, and the highest 2% start at about 12. Many of the other results were omitted from the sample, so the highest values are more common in it than they were.
# Test system: PfAP2-G AP2 domain (GST-tagged)
# Experiment: gcPBM binding intensity (ln(normalized median fluorescence intensity)); higher = stronger DNA binding
# Summary of the method: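 Probes on an Agilent 4 × 180k array were primer-extended, double-stranded and 36 bp long, taken from intergenic genomic regions, with negative controls added. GST-tagged P. falciparum DNA-binding domains from E. coli, about 25 μg on average, were applied to the array for 1 h in 1× PBS containing 1% milk, 0.2 mg/ml BSA, 0.5% salmon testes DNA and 0.03% Triton X-100. Binding intensity, obtained after Alexa488 anti-GST antibody detection and a 488 nm scan, is the highest Masliner-normalised natural-log median intensity across replicate spots of either probe orientation.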
row,Sequence,gcPBM binding intensity (ln)
1,AATAAATAAATATATACACACATATATCTGTACATA [CACACA_site9034],10.9 ± 0.67
2,TACTACACACATTCATGTACTTGATAAATTAATGAT [XGTACX_site6444],10.9 ± 0.47
3,ATGTATGTAATAAAAAGTACATATGTTCATAATAAA [XGTACX_site842],11.4 ± 0.57
4,TTGTAATTATTAAACACACACAAAATATATATAATA [CACACA_site2523],10.3 ± 0.18
5,GGGGGTAGGGGAAGAAGTACAATGATCACTACAGTA [XGTACX_site1169],11.9 ± 1.3
6,ATTATATATATCAGGTGTACGTAAAAAAAATGGACG [XGTACX_site1028],11.9 ± 0.81
7,TTTAATAATTATTAAAGTACAAAATAAATATTGAAT [XGTACX_site7538],11 ± 0.62
8,TAACACCAAACTAAATGTACACACATACATAAATAT [XGTACX_site2201],11.2 ± 0.79
9,TTTACACGTACGTGTACACACAAAAATATGTTTTTA [CACACA_site995],11.6 ± 0.89
10,CGCATGCAATGTTAATGTACATATATATATATATGT [XGTACX_site3316],11.7 ± 0.64
11,TTCCTTAATCAATATTGTACTTTTTATAAATTTAGT [XGTACX_site3678],11.4 ± 0.85
12,TACATAAACATTTATACACACATTATATATACATAT [CACACA_site8028],10.12 ± 0.064
13,ATAAATAAATTTATACGTACACATAATATATATATA [XGTACX_site4634],11.6 ± 0.89
14,TTATATATTTTATTATTTATAATCTTTTTTTTATTT [CACACA_negctrl_site112],9.585 ± 0.049
15,ATGACATGTTCTAAATGTACATTTTTTAACCCTTTT [XGTACX_site1858],10.8 ± 0.4
16,GAATAATATGGACATACACACATATACATACATATA [CACACA_site2114],10.9 ± 0.51
17,AAGAAATATATATATATATATATATATATATATGTA [TGCATGCA_negctrl_site442],9.67 ± 0.16
18,ATAACACAAAAAGGGGGTACAATAAAAAAAAAAAAA [XGTACX_site1652],11.5 ± 0.98
19,CATCTAAATTGTAGTTGTACACCTTAATCTTATTAC [XGTACX_site7547],11.7 ± 0.83
20,ATTATAAGAAGGGGGGGTACATAAATATAAATGTAT [XGTACX_site5624],11.9 ± 0.95
21,TTAGTATATTTTTCCTGTACGTACTCAGATACAAAT [XGTACX_site7397],11.7 ± 0.91
22,GAAAAAAGAAAAAAAAGTACACACATGTATATTAAT [XGTACX_site5265],11.5 ± 0.91
23,AAATATATATTCATGTGTACACACAAAAAAAAATAA [XGTACX_site4552],11.6 ± 0.84

row,Sequence,gcPBM binding intensity (ln)
1,CATATTCCCCCCCACACACACACACGCATACATACC [CACACA_site7148],11.8 ± 0.6
2,TTTTTTTTTTTTTAAACATGCATAATAAATATAATA [TGCATGCA_site265],9.81 ± 0.35
3,TCGTATTTAAAATGTAGTACATAATTTGAAAAATAA [XGTACX_site5832],11.6 ± 0.83
4,TGTATATACATAAAGTGTACGTATATTTATATATAT [XGTACX_site4320],11.6 ± 0.98
5,ACTTATAAAATAACATGTACAAATATTTATTATATA [XGTACX_site133],11 ± 0.54
6,TTTTATTTATCTTAATGTACACATTTATATATATAT [XGTACX_site8588],11.7 ± 1.3
7,AATATGGTTATATATATATATATATATATATATATT [GTGCAC_negctrl_site566],9.67 ± 0.071
8,AAAAGTGTATGTAGGTGTACTTTTTATTTCTTCTTT [XGTACX_site8819],11.6 ± 0.98
9,TAAAAAAACATATATTGTACGGAGATAATAATTTTT [XGTACX_site2946],10.6 ± 0.31
10,TATATATAAGAAAAAAGTACAGATATATATATATTC [XGTACX_site4788],11.6 ± 1.1
11,AAAGAAAAAAAAAAAAGTACATAAATATAAAAAGAA [XGTACX_site6753],11.5 ± 0.89
12,AAGAAAAATTTAAACTGTACTTGTTTTCCAATGAAC [XGTACX_site4443],11.4 ± 1
13,AAAAAAAAAATTTACTGTACACATTTGGGATACTCA [XGTACX_site5191],11.7 ± 0.76
14,TAGTAATATATATTTTGTACATAAAATAATATATAA [XGTACX_site7971],10.9 ± 0.59
15,ATAATATATATATATATATTATCAAATATATATATA [GTGCAC_negctrl_site346],9.55 ± 0.23
16,AAAAAAAAAAAAAGTACACACATACATATAAATATA [CACACA_site8533],11.5 ± 0.86
17,ATTTCATTTTATAAGTGTACAATAAAAAAAAAAAAA [XGTACX_site8677],11.3 ± 1
18,AACTTTATACTTTTTTGTACTTAACCCTTACATTTT [XGTACX_site5798],11.1 ± 0.38
19,AAATGTTAATAAAGGTGTACACAAAATAAAAAAAAT [XGTACX_site463],11.7 ± 0.71
20,TATTCATATTTAAAGGTGCAATATTTATTTTGTACA,10.2 ± 0.18
21,TTATAGTAATAATAATGTACATTTATACACATATAT [XGTACX_site1965],10.9 ± 0.47
22,TTTTTTTTTTTTTAATGTACCCATGGGCACATAGGT [XGTACX_site486],11.4 ± 1
